Records with an inconclusive call do not appear. Values without a mark were called inactive. The source made the active and inactive calls. Calls follow the shape of the dose curve; as a rule, active = well fitted curve in the direction sought with a large enough effect; inconclusive = small, poorly fitted or top-dose-only effect, or another doubt; inactive = no such curve, though single readings can be large; an effect the other way counts as inactive or inconclusive.

Data on 9 compounds can be found in PubChem BioAssay (NCATS).

One assay has as its system CRL-7250. Description: Cytotoxic Profiling of Annotated Libraries Using Quantitative High-Throughput Screening (AID 1296008). Also: nearly all actives have a fitted effect of over 60% in size. The conditions noted are these: Five cell lines viability, CellTiter-Glo ATP luminescence, 48-72 h; max response: stronger effect = lower value. The gist of the method:
(§1)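 Cytotoxicity was measured as CellTiter-Glo ATP luminescence, read after 10 min at room temperature. Compound treatment of the cells lasted 48 or 72 hr at 37 degrees Celsius in a qHTS format.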

In assay [1] the test system is HaCat. The description is as above. The settings on record: Five cell lines viability, CellTiter-Glo ATP luminescence, 48-72 h; max response: stronger effect = lower value. The gist of the method: as §1
A further assay concerns KB-3-1. The assay is described as above. The settings on record: Five cell lines viability, CellTiter-Glo ATP luminescence, 48-72 h; max response: stronger effect = lower value. An outline of the steps: as §1
Background: In ATP-based viability assays light output follows the ATP content of the culture.

The subject of assay [2] is NIH3T3. The description is as above. The settings on record: Five cell lines viability, CellTiter-Glo ATP luminescence, 48-72 h; max response: stronger effect = lower value. The gist of the method: as §1
Another assay concerns MCC-13. Briefly: qHTS assay to identify novel small-molecules to repurpose for Merkel cell carcinoma treatment (AID 1296009). Also: nearly all actives have a fitted effect of over 60% in size. Also: potency is read from the fitted curve at half-maximal effect. The conditions noted are these: MCC and control cell lines, CellTiter-Glo viability, 72 h; series mostly up to 46 µM. The gist of the method: (§2)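 72 hr, 37 degree celsius; NPC 8-pt / MIPE 11-pt dose response; compound pinned in DMSO; CellTiter-Glo, 10 min RT, luminescence; normalized to no-cell and DMSO controls.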
A general note: Quantitative high-throughput screening tests each substance at several concentrations.

The subject of another assay is MCC-26. The description is as above. The settings on record: MCC and control cell lines, CellTiter-Glo viability, 72 h; series mostly up to 46 µM. An outline of the steps:
as §2

The next assay concerns MKL-1. The description is as above. The conditions noted are these: MCC and control cell lines, CellTiter-Glo viability, 72 h; series mostly up to 46 µM. An outline of the steps:
as §2

For a further assay, the system named is MKL-2. The assay is described as above. The settings on record: MCC and control cell lines, CellTiter-Glo viability, 72 h; series mostly up to 46 µM. An outline of the steps:
as §2

A further assay has as its system WaGa. The assay is described as above. The conditions noted are these: MCC and control cell lines, CellTiter-Glo viability, 72 h; series mostly up to 46 µM. The gist of the method: as §2
The test system of a further assay is C33A. Description: Primary qHTS to identify gynecologic anti-cancer compounds using libraries of approved drugs and bioactive compounds (AID 1345084). Also: nearly all actives have a fitted effect of over 55% in size. The settings on record: Gynecologic cancer cell panel viability, ATPlite luminescence, 48 h; series mostly up to 57.5 µM. The gist of the method:
(§3)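 48 h compound exposure at 37 C, 5% CO2; five-point qHTS. ATPlite luminescence readout of cell ATP.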

Another assay concerns CAOV3. The description is as above. The settings on record: Gynecologic cancer cell panel viability, ATPlite luminescence, 48 h; series mostly up to 57.5 µM. An outline of the steps: as §3
In another assay the test system is CASKI. The assay is described as above. The settings on record: Gynecologic cancer cell panel viability, ATPlite luminescence, 48 h; series mostly up to 57.5 µM. The gist of the method:
as §3

A further assay concerns Es-2. Described as above. The conditions noted are these: Gynecologic cancer cell panel viability, ATPlite luminescence, 48 h; series mostly up to 57.5 µM. The gist of the method: as §3
The test system of a further assay is HeLa. The description is as above. The conditions noted are these: Gynecologic cancer cell panel viability, ATPlite luminescence, 48 h; series mostly up to 57.5 µM. The gist of the method:
as §3

The test system of another assay is HEK293. Briefly: Cytotoxic Profiling of Annotated Libraries Using Quantitative High-Throughput Screening (AID 1296008). Also: nearly all actives have a fitted effect of over 60% in size. The settings on record: Five cell lines viability, CellTiter-Glo ATP luminescence, 48-72 h; max response: stronger effect = lower value. The gist of the method:
as §1

The subject of a further assay is UISO. Briefly: qHTS assay to identify novel small-molecules to repurpose for Merkel cell carcinoma treatment (AID 1296009). Also: nearly all actives have a fitted effect of over 60% in size. Also: potency is read from the fitted curve at half-maximal effect. The conditions noted are these: MCC and control cell lines, CellTiter-Glo viability, 72 h; series mostly up to 46 µM. The gist of the method:
as §2

The subject of assay [3] is HACAT. The description is as above. The conditions noted are these: MCC and control cell lines, CellTiter-Glo viability, 72 h; at 44.8 µM (top of the series) unless noted. The gist of the method: as §2
In assay [4] the test system is NIH3T3. Described as above. The settings on record: MCC and control cell lines, CellTiter-Glo viability, 72 h; at 44.8 µM (top of the series) unless noted. The gist of the method:
as §2
% is scaled to controls: 0 for no effect and ±100 for the full control effect.

As to `CCCN(CCC)CCc1c[nH]c2ccccc12`, the max response in the assay on CRL-7250 is -1.07%; in the assay with HaCat [1] it was -5.54%; in the assay with KB-3-1, -20.7%; in the assay on NIH3T3 [2], 3.34%. Moreover, the Potency entry with MCC-13, in the assay on MCC-26, with MKL-1, in the assay on MKL-2, with WaGa and in the assay with C33A was “inactive” each time. Also, the Potency entry in the assay with CAOV3, in the assay with CASKI, with Es-2 and with HeLa was “inactive” in each case.

As for `CCOC(C(=O)OCCN(C)C)(c1ccccc1)c1ccccc1`, the max response with HEK293 was -2.86%. Moreover, the Potency result in the assay on MCC-13, with MCC-26, in the assay with MKL-1, with MKL-2, in the assay on UISO and in the assay on WaGa was “inactive” throughout. Moreover, the Potency result in the assay with C33A, in the assay with CAOV3, in the assay with CASKI, in the assay with Es-2 and with HeLa was “inactive” throughout.

`OC(c1ccccc1)(c1ccccc1)C1CCNCC1`: the max response in the assay on CRL-7250 is 4.48%; in the assay on HaCat [1] it was -12.8%; in the assay on KB-3-1, -11.7%; in the assay on NIH3T3 [2], -1.52%. In addition, the Potency result in the assay on MCC-13, in the assay on MCC-26, in the assay with MKL-1, in the assay on MKL-2, in the assay with UISO and with WaGa was “inactive” throughout. In addition, the Potency result in the assay on C33A, with CAOV3, in the assay on CASKI, in the assay with Es-2 and with HeLa was “inactive” in each case.

`Oc1ccc2[nH]cc(CCCCN3CC=C(c4ccccc4)CC3)c2c1`: the max response was 4.19% in the assay with CRL-7250 and 7.3% in the assay with KB-3-1. For the same compound, the outcome in the assay with HaCat [1] and in the assay with HACAT [3] was inactive. The Potency result in the assay with MCC-13, in the assay with MCC-26, in the assay on C33A, in the assay with CASKI, in the assay with Es-2 and in the assay with HeLa was “inactive” throughout. In addition, the Potency with MKL-1 is 8.41 µM (active); in the assay on MKL-2, 5.96 µM (active); with UISO it was 8.41 µM (active); in the assay with WaGa it was 2.99 µM (active).

Consider `Cc1nc2ccccc2c(=O)n1-c1ccccc1Cl`, for which the values for the max response in the assay with CRL-7250, with HaCat [1] and with KB-3-1 were -16.7%, -9.75% and -1.49%, respectively. Further, the Potency result in the assay on MCC-13, in the assay on MCC-26, with MKL-1, in the assay with MKL-2, in the assay on UISO and in the assay on WaGa was “inactive” in each case. Also, the Potency entry in the assay with C33A, with CAOV3, in the assay on Es-2 and in the assay with HeLa was “inactive” in each case.

With `Cc1ncc2n1-c1ccc(Cl)cc1C(c1ccccc1F)=NC2`, the max response is -4.93% with HEK293, -24.4% in the assay on KB-3-1 and -10.5% in the assay on NIH3T3 [2]. For the same compound, the outcome in the assay on HaCat [1] and in the assay with HACAT [3] was inactive. The Potency result in the assay with MCC-13, with MCC-26, in the assay with MKL-1, in the assay with MKL-2, in the assay on UISO and in the assay with C33A was “inactive” throughout. In addition, the Potency entry in the assay on CAOV3, in the assay on CASKI, in the assay on Es-2 and with HeLa was “inactive” throughout.

In the case of `CC(C)(C)OC(=O)c1ncn2c1[C@@H]1CCCN1C(=O)c1c(Br)cccc1-2`, the call with CRL-7250, with NIH3T3 [2] and in the assay with NIH3T3 [4] was inactive. Also, the max response was 3.04% in the assay on HaCat [1] and -1.12% in the assay on KB-3-1. The Potency entry in the assay with MCC-13, in the assay with MCC-26, in the assay with MKL-1, in the assay with MKL-2, with UISO and with WaGa was “inactive” each time. Moreover, the Potency result in the assay on C33A, in the assay with CAOV3, with CASKI, in the assay with Es-2 and in the assay with HeLa was “inactive” throughout.

As to `Cc1cccc(Cc2cnc[nH]2)c1C`, the max response with CRL-7250 is -4.56%; in the assay with HaCat [1] it was -10%; in the assay on KB-3-1 it was -11.3%; in the assay on NIH3T3 [2] it was -2.68%. In addition, the Potency entry in the assay with MCC-13, with MCC-26, in the assay with MKL-1, in the assay with MKL-2, in the assay on WaGa and in the assay on C33A was “inactive” each time. For the same compound, the Potency entry in the assay on CAOV3, with CASKI, in the assay on Es-2 and with HeLa was “inactive” each time.

Turning to `CCc1cc(OC)c(C[C@H](C)N)cc1OC`, the max response with CRL-7250 was -4.69%; in the assay with HaCat [1] it was 0.504%; in the assay on KB-3-1 it was -8.43%; in the assay with NIH3T3 [2], -16.2%. For the same compound, the Potency entry in the assay on MCC-13, with MCC-26, in the assay with MKL-1, in the assay with MKL-2, in the assay with WaGa and with C33A was “inactive” in each case. Further, the Potency entry with CAOV3, in the assay with CASKI, with Es-2 and with HeLa was “inactive” throughout.
